PubChem BioAssay (Tox21)
Inconclusive results are not listed. Unmarked numbers belong to inactive results. The source made the active and inactive calls. The call rests on the fitted dose curve; in most records, active means well fitted inhibition curve with a large enough effect in the repeat runs; inconclusive means weak or mixed curves; inactive means flat fitted curve, though single readings scatter.

The molecules below were run against Voltage-gated inwardly rectifying potassium channel KCNH2 (Homo sapiens) (UniProt Q12809) (assay: Human Ether-a-go-go-Related Gene (hERG) channel small molecule antagonists: fluorescence cell-based qHTS assay (AID 1671200; further: nearly all actives have a fitted effect of over 50% in size)). Conditions: hERG-U2OS cells, FluxOR thallium flux fluorescence; series mostly up to 76.8 µM; activity change, negative = inhibition: at the top concentration.
Chain of Voltage-gated inwardly rectifying potassium channel KCNH2 (Homo sapiens) (Q12809 whole entry, looked up): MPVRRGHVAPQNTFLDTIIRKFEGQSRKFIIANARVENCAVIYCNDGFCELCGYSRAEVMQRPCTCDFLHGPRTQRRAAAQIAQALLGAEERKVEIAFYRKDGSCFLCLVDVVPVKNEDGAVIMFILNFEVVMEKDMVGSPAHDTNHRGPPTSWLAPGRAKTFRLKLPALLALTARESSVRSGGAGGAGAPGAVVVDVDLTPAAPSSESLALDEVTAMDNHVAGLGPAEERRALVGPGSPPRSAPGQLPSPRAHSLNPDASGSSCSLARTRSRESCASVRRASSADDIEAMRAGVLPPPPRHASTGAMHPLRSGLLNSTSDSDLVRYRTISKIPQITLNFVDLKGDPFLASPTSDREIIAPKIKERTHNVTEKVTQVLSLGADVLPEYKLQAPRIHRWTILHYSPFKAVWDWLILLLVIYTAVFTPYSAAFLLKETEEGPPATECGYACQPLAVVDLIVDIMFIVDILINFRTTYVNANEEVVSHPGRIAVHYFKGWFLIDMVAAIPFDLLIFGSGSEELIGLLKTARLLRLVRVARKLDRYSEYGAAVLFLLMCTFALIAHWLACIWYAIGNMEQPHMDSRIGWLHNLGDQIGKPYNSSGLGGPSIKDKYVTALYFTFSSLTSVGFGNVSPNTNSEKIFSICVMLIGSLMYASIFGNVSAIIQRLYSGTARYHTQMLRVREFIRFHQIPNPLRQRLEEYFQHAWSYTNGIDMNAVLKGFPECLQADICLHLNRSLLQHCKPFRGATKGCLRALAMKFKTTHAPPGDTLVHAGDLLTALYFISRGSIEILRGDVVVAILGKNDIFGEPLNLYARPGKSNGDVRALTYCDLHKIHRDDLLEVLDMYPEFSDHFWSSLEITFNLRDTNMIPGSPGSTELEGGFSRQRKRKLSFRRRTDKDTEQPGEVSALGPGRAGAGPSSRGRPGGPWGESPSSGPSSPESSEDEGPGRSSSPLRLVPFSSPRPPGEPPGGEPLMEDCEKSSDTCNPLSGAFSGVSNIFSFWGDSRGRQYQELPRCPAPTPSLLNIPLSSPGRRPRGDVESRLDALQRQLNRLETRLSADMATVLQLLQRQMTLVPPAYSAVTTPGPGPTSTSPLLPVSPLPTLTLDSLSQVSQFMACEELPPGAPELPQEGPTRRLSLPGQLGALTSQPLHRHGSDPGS
Source text: National Center for Advancing Translational Sciences [NCATS]
U.S. Environmental Protection Agency [EPA]
National Institutes of Environmental Health Sciences [NIEHS]
National Toxicology Program [NTP]
U.S. Food and Drug Administration [FDA]
Mutations in the hERG channel cause Long QT (LQT) syndrome. LQT syndrome is a cardiac disorder which can cause ventricle arrhythmia and sudden death. Additionally, compounds which block the hERG channel can cause acquired LQT syndrome. Several FDA approved drugs have been removed from the market due to their hERG blocking activity. A cell-based hERG channel inhibition assay can be used to screen chemical compounds that inhibit hERG channel. This assay measures hERG channel activity using thallium ions as surrogate ions to measure potassium into the cells.
Tox21 Assay Protocol Summary:
hERG-U2OS cells were resuspended in culture medium and dispensed into 1536-well, black wall/clear-bottom plates at 1000cells/well/3uL using a Multidrop Combi dispenser (Thermo Fisher, Waltham, MA). After plates were incubated at 37 C overnight, 3 uL of Loading Buffer provided by FluxOR II Potassium Ion Channel Assay kit (Thermo, Carlsbad, CA) was added to each well. The assay plates were then incubated at room temperature in the dark for 1h. […] After the assay plates were incubated at room temperature for 10 min, 1 uL of Stimulus Buffer provided by FluxOR II Potassium Ion Channel Assay kit was added into each well and fluorescence intensity (480nm excitation/540nm emission) was continuously measured for 2 min at 1 second intervals using a Functional Drug Screening System (FDSS) 7000EX kinetic plate reader (Hamamatsu, Japan).
On the % scale 0 is the no-effect control and ±100 the full control effect; potency means the concentration at half of the fitted maximal effect.

Compared with CCCCN, CC(=O)NCCCCCC(=O)O is lower in “activity change, negative = inhibition” value: 0.264% [at 35.3 µM] for the first, -9.42% [at 35.3 µM] for the second.

Going from COc1ccc(-c2cc(=O)c3c(O)cc(O[C@@H]4O[C@H](CO[C@@H]5O[C@@H](C)[C@H](O)[C@@H](O)[C@H]5O)[C@@H](O)[C@H](O)[C@H]4O)cc3o2)cc1O to COc1ccc2c(c1)C(=O)N(CCc1ccc(S(=O)(=O)NC(=O)NC3CCCCC3)cc1)C(=O)C2(C)C, the “activity change, negative = inhibition” value falls from 2.94% [at 35.3 µM] to -1.01% [at 35.3 µM].

Going from O=C(OCC(O)CO)c1ccccc1Nc1ccnc2c(C(F)(F)F)cccc12 (stereo not given) to O=C(NCCc1c[nH]c2ccccc12)c1cccnc1, the “activity change, negative = inhibition” value rises from -15.7% [at 35.3 µM] to 3.56% [at 35.3 µM].

Going from NS(=O)(=O)c1cc2c(cc1Cl)CN(C1CCCCC1)C2=O to C[C@H](CCC(=O)O)[C@H]1CC[C@H]2[C@@H]3C(=O)C[C@@H]4CC(=O)CC[C@]4(C)[C@H]3CC(=O)[C@]12C, the “activity change, negative = inhibition” value rises from 3.39% [at 35.3 µM] to 4.98% [at 35.3 µM].

Going from COc1cc(C(=S)N2CCOCC2)cc(OC)c1OC to NC(CO)C(=O)NNCc1ccc(O)c(O)c1O (stereo not given), the “activity change, negative = inhibition” value falls from 3.28% [at 35.3 µM] to 1.53% [at 35.3 µM].

First: CN(C)C(=O)CNC(=O)Cc1ccccc1
Second: O=C(CCNNC(=O)c1ccncc1)NCc1ccccc1
The “activity change, negative = inhibition” value of the first is lower: -2.07% [at 35.3 µM] for the first, 0.547% [at 35.3 µM] for the second.

Compared with CC(=O)Nc1ccc(S(=O)(=O)Nc2ccc([N+](=O)[O-])cc2)cc1, O=C(O)Cc1cn(-c2ccccc2)nc1-c1ccc(Cl)cc1 is higher in “activity change, negative = inhibition” value: -1.75% [at 35.3 µM] for the first, 6.33% [at 35.3 µM] for the second.

C[Si](C)=O gave an activity change, negative = inhibition of 1.17% [at 6.97 µM].

Going from C=COCCOCCOCCOC=C to C=C(C)C(=O)OCCN(CC)CC, the “activity change, negative = inhibition” value rises from -1.85% to -1.6%.

Going from N#Cc1ccc(C(=O)O)cc1 to O=C(O)C(=O)Cc1ccccc1, the “activity change, negative = inhibition” value rises from -8.75% to -1.07%.

First: ClCCCl
Second: CCCCCCCCC(=O)Cl
The “activity change, negative = inhibition” value of the first is lower: 0.254% for the first, 0.516% for the second.

First: CC[C@H](C)C(=O)O[C@H]1C[C@H](O)C=C2C=C[C@H](C)[C@H](CC[C@@H](O)C[C@@H](O)CC(=O)O)[C@H]21
Second: CC(C)CCCCOC(=O)c1ccccc1C(=O)OCCCCC(C)C
The “activity change, negative = inhibition” value of the first is higher: 1.56% for the first, -4.85% for the second.

First: O=S(=O)(O)CCN1CCN(CCO)CC1
Second: OCCN(CCO)c1cccc(Cl)c1
The “activity change, negative = inhibition” value of the first is higher: 2.21% for the first, 0.138% for the second.

Going from On1nnc2ccccc21 to CC(CO)c1ccccc1 (stereo not given), the “activity change, negative = inhibition” value rises from 3.12% to 29.9%.

Compared with OCCC(F)(F)C(F)(F)C(F)(F)C(F)(F)C(F)(F)C(F)(F)C(F)(F)C(F)(F)F, OCCCCC(O)CO (stereo not given) is lower in “activity change, negative = inhibition” value: 0.0785% for the first, -0.186% for the second.

Compared with CC(=O)c1sc(C)nc1C, COc1cc(N)ccc1C is higher in “activity change, negative = inhibition” value: -2.34% for the first, 2.47% for the second.

First: CCCCOC(=O)c1ccccc1
Second: CCOC(=O)/C=C/c1ccccc1
The “activity change, negative = inhibition” value of the first is lower: -5.79% for the first, 7.75% for the second.

Going from CCC(C)NC(N)=O (stereo not given) to CC(C)OC(=O)CCCCC(=O)OC(C)C, the “activity change, negative = inhibition” value falls from 3.44% to 0.458%.

First: CC(C)CC(C)CC(C)CC(C)COC(=O)c1ccccc1C(=O)OCC(C)CC(C)CC(C)CC(C)C (stereo not given)
Second: C=C(C)C(=O)OCc1ccccc1
The “activity change, negative = inhibition” value of the first is higher: 4.57% for the first, 2.55% for the second.

Going from CCCCCCCCCCCCCC to C=C(C)C1CCC(C)(O)CC1 (stereo not given), the “activity change, negative = inhibition” value falls from 4% to 0.754%.

For CCCN1C[C@H](CSC)C[C@@H]2c3cccc4[nH]cc(c34)C[C@H]21, the Potency was 7.56 µM (active).
